LGR2 antag – inhibitors of bursicon-induced Drosophila LGR2 receptor cAMP signaling; 0.35% of 380,000 active; AID 720647; HEK293 LGR2, CRE-luciferase, bursicon-stimulated, 4 h; inhibition, % at 9.99 µM;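 active = drop in luminescence signal, shown as inhibition above about 50% in the replicate tests, limit read from the data, passing the limit was not always enough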;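 also: agonist challenge used bursicon conditioned medium at about half maximal strength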
TWEAK Fn14 block – inhibitors of TWEAK-Fn14 interaction signaling. inhibition, % at 10 µM. AID 1159606. 2% of 360,000 active. TWEAK-stimulated Fn14 reporter cells, luciferase luminescence, 8 h; in the data active = inhibition above about 50%
EBV LMP1 NFkB – Epstein-Barr LMP1 NF-kappaB reporter inhibition; inhibition, % at 12.5 µM; AID 504558; LMP1-induced NF-kappaB luciferase reporter cells, luminescence; 0.69% of 350,000 active; in the data active = inhibition above about 41%;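 also: 0% = neutral control wells and 100% = reference inhibitor control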
EWS-Fli inh – blocks EWS/Fli oncoprotein-driven transcription | A673 NR0B1-luciferase reporter, viability-normalised | 0.67% of 350,000 active | inhibition, % at 12.6 µM;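 active = mean inhibition of at least 50% after viability correction, with every replicate also passing that limit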;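 also: firefly luciferase signal divided by Alamar Blue viability fluorescence both relative to DMSO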
TROY signal inh – blocks TROY-dependent signaling in reporter cells; Q293 LMP1-TROYcd NF-kB luciferase reporter, 4 h; inhibition, % at 10 µM; 0.98% of 360,000 active; AID 1347056;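 active = compounds whose plate-normalised and pattern-corrected inhibition of the luciferase reporter signal at the single screening dose is 50% or more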
PAX8 reporter – inhibitors of PAX8 transcriptional activity in RMG-I cells. 1.2% of 360,000 active. RMG-I TPO-luciferase reporter, SteadyGlo, 24 h. inhibition, % at 12.6 µM;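 active = mean replicate inhibition at least 60% with every replicate also reaching 60%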;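 also: luciferase light reporting Pax8 driven TPO promoter activity; plate controls were median of neutral control wells for no effect and mitoxantrone controls for full effect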
* marks the source's active call; other numbers are inactive results; ! = a repeat was not active. A selection: hits, their analogues and other compounds. The true share with any hit is near 3.2%.

Cc1cc(C)cc(N=c2c([N+](=O)[O-])nn(-c3ccc4c(c3)OCCO4)n2O)c1 was read as LGR2 antag -3, TWEAK Fn14 block 25, EBV LMP1 NFkB 16, EWS-Fli inh -8, TROY signal inh 34 and PAX8 reporter 100*.
For c1ccc2nc(-c3nc4ccccc4o3)ccc2c1 the results were LGR2 antag 85*, TWEAK Fn14 block 94*, EBV LMP1 NFkB 5 and TROY signal inh 58*.
Screening Cc1ccc(O)c(C=Nc2cc(C)ccc2O)c1 returned TWEAK Fn14 block 37, EBV LMP1 NFkB -15 and TROY signal inh 22.
COc1cc2nc(C3CCC3)nc(N3CCN(c4ccccc4OC)CC3)c2cc1OC was read as LGR2 antag 20, TWEAK Fn14 block 35, EBV LMP1 NFkB 14, EWS-Fli inh 11, TROY signal inh 8 and PAX8 reporter 89*.
Screening O=C(C[C@H]1CC[C@H]2[C@@H](COC[C@H](O)CN2Cc2ccccc2F)O1)N1CCc2ccccc2C1 returned LGR2 antag -14, EWS-Fli inh 10 and PAX8 reporter -14.
For COc1cc(/C=N/NC(=O)Cc2ccccc2)ccc1Oc1ccc([N+](=O)[O-])cc1[N+](=O)[O-] the results were LGR2 antag 1, TWEAK Fn14 block 52*, EBV LMP1 NFkB -7, EWS-Fli inh -3, TROY signal inh 21 and PAX8 reporter -1.
Screening C[C@@H]1CN([C@H](C)CO)C(=O)c2cc(-c3cccnc3)cnc2O[C@H]1CN(C)C(=O)Nc1ccc2c(c1)OCO2 returned LGR2 antag 3 and EWS-Fli inh -7.
CCOC(=O)c1c(C)[nH]c(C(=O)COC(=O)CCSc2ccccc2)c1C was read as LGR2 antag -77, TWEAK Fn14 block -47, EBV LMP1 NFkB -26, EWS-Fli inh -7, TROY signal inh 5 and PAX8 reporter -63.
`COc1ccc(NC(=O)/C=C/c2cc(Br)ccc2OC)cc1` gave TWEAK Fn14 block 26, EBV LMP1 NFkB 2 and TROY signal inh 7.
`O=C(COc1ccc(Br)cc1Cl)NC(=S)Nc1ccccn1` gave LGR2 antag -20, TWEAK Fn14 block 64*, EBV LMP1 NFkB -28, TROY signal inh 69* and PAX8 reporter -155.
For N#Cc1cccc(-c2ccc3c(c2)[C@H]2[C@H](CCN2S(=O)(=O)c2cccc(F)c2)[C@H](CO)N3)c1 the results were LGR2 antag 7, EWS-Fli inh 3 and PAX8 reporter -2.
Screening Cc1ccccc1NN1C(=O)C=CC1=O returned TWEAK Fn14 block 18, EBV LMP1 NFkB 2 and TROY signal inh 14.
Screening COc1cc(C(=O)Nc2ccc(C)cc2)c2ccccc2n1 returned LGR2 antag -4, TWEAK Fn14 block -8, EBV LMP1 NFkB 2, EWS-Fli inh 54*, TROY signal inh -5 and PAX8 reporter 33.
Screening CCNC(=O)C1CCCN(C(=O)c2cccc(Cl)c2)CC1 (stereo not given) returned LGR2 antag 2, TWEAK Fn14 block -1, EWS-Fli inh -2, TROY signal inh -1 and PAX8 reporter -20.
O=S(=O)(Nc1ccc2c(c1)OCCO2)c1cccc2nsnc12 was read as LGR2 antag 5, TWEAK Fn14 block 95*, EBV LMP1 NFkB 38 and TROY signal inh 84*.
`COc1ccc(C(=O)c2c(C(F)(F)F)oc3c2C(=O)c2ccccc2C3=O)cc1` gave TWEAK Fn14 block 71*, EBV LMP1 NFkB 85* and TROY signal inh 35.
Screening COc1ccc(OC)c(S(=O)(=O)Oc2ccc(N)c3ccccc23)c1 returned LGR2 antag 10, TWEAK Fn14 block 87*, EBV LMP1 NFkB -1, EWS-Fli inh -4, TROY signal inh 30 and PAX8 reporter 21.
CCOC(=O)Nc1ccc2c(c1)N(C(=O)CCN1CCOCC1)c1ccccc1S2 was read as LGR2 antag -43, TWEAK Fn14 block -22, EBV LMP1 NFkB -4, EWS-Fli inh -1, TROY signal inh -11 and PAX8 reporter -7.
`C/C(=N/NC(=O)c1ccc(C(C)(C)C)cc1)c1ccccn1` gave LGR2 antag -53, TWEAK Fn14 block 45, EBV LMP1 NFkB 47*, EWS-Fli inh -14, TROY signal inh -41 and PAX8 reporter 14.
COc1ccc(C(=O)/C=C/c2ccc(N(C)C)cc2)c(OC)c1 was read as LGR2 antag -29, TWEAK Fn14 block -9, EBV LMP1 NFkB 3, EWS-Fli inh 40, TROY signal inh -27 and PAX8 reporter 23.
Screening CCCC#Cc1ccc2c(c1)O[C@@H](CN(C)Cc1ccc3c(c1)OCO3)[C@@H](C)CN([C@H](C)CO)S2(=O)=O returned LGR2 antag 3 and EWS-Fli inh 33.
Screening CCCNC(=O)C[C@H]1CC[C@H]2[C@H](COc3ccc(NC(=O)c4cccc(C(F)(F)F)c4)cc3C(=O)N2C)O1 returned LGR2 antag 4, EWS-Fli inh 3 and PAX8 reporter -1.
COc1ccccc1S(=O)(=O)N[C@@H]1CC[C@H](CCNC(=O)C2CC2)O[C@H]1CO was read as LGR2 antag 0, EWS-Fli inh -5 and PAX8 reporter 7.
O=C1CCCc2cc3c(cc21)CC1(C3)Cc2cc3c(cc2C1)C(=O)CCC3 was read as LGR2 antag 34, TWEAK Fn14 block 35, EBV LMP1 NFkB 20, EWS-Fli inh inconclusive, TROY signal inh 61* and PAX8 reporter 25.
Screening COc1ccc(C(O)C(CN2CCOCC2)c2ccccc2)cc1F (stereo not given) returned TWEAK Fn14 block 74*, EBV LMP1 NFkB 0, TROY signal inh 55* and PAX8 reporter -7.
For C[C@H](CO)N1C[C@H](C)[C@@H](CN(C)C(=O)NC2CCCCC2)Oc2ccc(NS(=O)(=O)c3cccs3)cc2CC1=O the results were LGR2 antag 4 and EWS-Fli inh -7.
N#Cc1c(NC(=O)C2CC=CCC2C(=O)O)sc2c1CCCCCC2 (stereo not given) was read as LGR2 antag -1, TWEAK Fn14 block -9, EBV LMP1 NFkB -10, TROY signal inh -4 and PAX8 reporter -5.
Screening Cc1cccc(Cn2cc(SCC(=O)Nc3nccs3)c3ccccc32)c1 returned LGR2 antag -13, TWEAK Fn14 block -20, EBV LMP1 NFkB 82*, EWS-Fli inh -71, TROY signal inh -22 and PAX8 reporter -8.
For C[C@H](CO)N1C[C@H](C)[C@@H](CN(C)C(=O)C2CC2)Oc2cc(-c3ccccc3)ccc2S1(=O)=O the results were LGR2 antag 2 and EWS-Fli inh -5.
For COc1ccc(S(=O)(=O)N[C@@H]2CC[C@H](CC(=O)NCc3ccccc3F)O[C@@H]2CO)cc1 the results were LGR2 antag -16, EWS-Fli inh 8 and PAX8 reporter -5.
COc1cc(-c2noc(C)c2C#Cc2ccc(N)cc2)cc(OC)c1OC was read as LGR2 antag -15, TWEAK Fn14 block 40, EBV LMP1 NFkB 4, EWS-Fli inh inconclusive, TROY signal inh 29 and PAX8 reporter 75*.
For COC(=O)C1=CN(c2ccc3c(c2)OCO3)C(N)=C(C#N)C1c1ccc(-c2ccccc2)cc1 (stereo not given) the results were LGR2 antag -23, EWS-Fli inh 67* and PAX8 reporter 43.
